Data reported in PubChem BioAssay (NCATS).
Records with an inconclusive call do not appear. The source made the active and inactive calls. Unless noted, calls follow the shape of the dose curve; as a rule, active = well fitted curve in either direction with a large enough effect (not every such curve was filed as active); inconclusive = small, poorly fitted or top-dose-only effect, or another doubt; inactive = flat fitted curve, though single readings scatter.

Assays:
[1] = molecular target: Lysosomal acid glucosylceramidase (Homo sapiens) (UniProt P04062); experiment: Glucocerebrosidase-p2 (AID 348; in the data active = potency below about 10 µM; also: potency is read from the fitted curve at half-maximal effect); settings: purified GBA, blue fluorogenic substrate, 40 min
Summary of the method: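 Normal human glucocerebrosidase (0.2 nM) with blue fluorogenic substrate (80 uM final) in citrate/phosphate pH 5.9 with 10mM sodium taurocholate, 0.01% tween-20; 40 min RT, NaOH/glycine stop; fluorescence Ex 365/Em 440; AC50 from a titration from 0.6 nM upwards.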

[2] = molecular target: Cytochrome P450 1A2 (Homo sapiens) (UniProt P05177); experiment: p450-cyp1a2 (AID 410; calls by dose curve; also: potency is read from the fitted curve at half-maximal effect); settings: recombinant CYP1A2, luciferin-ME demethylation, luminescence; series mostly up to 57 µM
Summary of the method: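 20nM CYP1A2, 100uM Luciferin-ME (=Km), 100mM KPO4; cpd 10 min RT; +NADPH regen, 60 min RT; stop/detect 20 min; luminescence. Normalized to furafylline 57 uM = full inhibition.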

[3] = Stat Signaling Pathway (AID 446); settings: ME-180 (cervical carcinoma) SIE beta-lactamase reporter, IL-6 stimulated, 5 h; series mostly up to 7.69 µM;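 also: ME-180 cervical cancer cells given 40 pM IL-6 alongside compound; SIE-controlled beta-lactamase reporter measured as 460/530 nm FRET emission ratio; % is scaled to controls: 0 for no effect and ±100 for the full control effect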
Summary of the method: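 FRET read-out (405 nm excitation, 460/530 nm emission) of a beta-lactamase reporter under a STAT-inducible element in ME-180 cervical carcinoma cells. Cells with compound receive 40 pM IL-6 for 5 h. Values are normalised to AC90 stimulation and AC90 JAK-inhibitor controls.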

[4] = molecular target: Glucocorticoid receptor (Homo sapiens) (UniProt P04150); experiment: GR-GFP Redistribution (AID 450;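 active = compounds whose dose series gives a full or clear partial fitted curve of increased nuclear translocation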; also: potency is read from the fitted curve at half-maximal effect); settings: U2OS GR-GFP nuclear translocation, laser cytometry, 2 h
[5] = molecular target: Glucocorticoid receptor (Homo sapiens) (UniProt P04150); experiment: GR-EFC Redistribution (AID 451; calls by dose curve; also: potency is read from the fitted curve at half-maximal effect); settings: CHO-K1 GR-EFC translocation, beta-gal luminescence, 2 h
Summary of the method: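 CHO-K1 cells stably expressing nuclear-localized β-gal enzyme acceptor and GR fused C-terminally to the enzyme donor fragment; ligand-driven nuclear translocation restores β-gal by complementation. Compounds titrated up to 46 uM final, 2 h at 37 °C; luminescence read.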

[6] = molecular target: Mitogen-activated protein kinase 10 (Mus musculus) (UniProt Q61831); experiment: JNK3 AlphaScreen Assay (AID 530); settings: JNK3 lysate, c-Jun phosphorylation; series mostly up to 57.1 µM;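 also: kinase came from lysate of stimulated human HepG2 cells; signal reports phosphorylation of biotinylated GST-cJun 1-79 at Ser73 with 10 µM ATP; % is scaled to controls: 0 for no effect and ±100 for the full control effect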
Summary of the method: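 Biotinylated GST-cJun(1-79) served as substrate for JNK3 in HepG2 lysates stimulated with IL-1beta and TNF-alpha. ATP was 10 uM final, pH 7.6. Ser73 phosphorylation was quantified by AlphaScreen (680 nm excitation).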

[7] = molecular target: Ubiquitin carboxyl-terminal hydrolase 1 (Homo sapiens) (UniProt O94782); experiment: Inhibitors of USP1/UAF1: Pilot qHTS (AID 504865; active = well fitted inhibition curve with a large enough effect;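 also: rhodamine fluorescence freed from ubiquitin-rhodamine substrate followed over time; top concentration of the series differs between compounds; % is scaled to controls: 0 for no effect and ±100 for the full control effect; nearly all actives have a fitted effect of over 35% in size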); settings: purified USP1/UAF1, Ub-rhodamine cleavage fluorescence; series mostly up to 54.9 µM
Summary of the method: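 USP1/UAF1 complex at 1 nM preincubated 15 min at room temperature with compound, then Ub-Rho substrate added at 150 nM final. Fluorescence (480/540 nm) read kinetically in 50 mM HEPES pH 7.8, 0.5 mM EDTA, 1 mM TCEP, 0.1 mg/ml BSA, 0.01% Tween-20.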

[8] = NFAT Signaling Pathway (AID 444); settings: Jurkat NFAT-bla M1, carbachol, beta-lactamase ratio, 5 h; at 7.69 µM (top of the series) unless noted;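 also: carbachol stimulus at about its EC50 of 1 µM final; % is scaled to controls: 0 for no effect and ±100 for the full control effect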
Summary of the method: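 Jurkat cells carrying an NFAT-driven β-lactamase reporter and co-transfected muscarinic M1 receptor were treated with compound plus carbachol (1 uM final, an EC50 level) for 5 h at 37 °C. CCF4 loading followed for 1 h at RT; 460/530 nm ratio gave %activity.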

Chain of Ubiquitin carboxyl-terminal hydrolase 1 (Homo sapiens) (O94782 whole entry, looked up): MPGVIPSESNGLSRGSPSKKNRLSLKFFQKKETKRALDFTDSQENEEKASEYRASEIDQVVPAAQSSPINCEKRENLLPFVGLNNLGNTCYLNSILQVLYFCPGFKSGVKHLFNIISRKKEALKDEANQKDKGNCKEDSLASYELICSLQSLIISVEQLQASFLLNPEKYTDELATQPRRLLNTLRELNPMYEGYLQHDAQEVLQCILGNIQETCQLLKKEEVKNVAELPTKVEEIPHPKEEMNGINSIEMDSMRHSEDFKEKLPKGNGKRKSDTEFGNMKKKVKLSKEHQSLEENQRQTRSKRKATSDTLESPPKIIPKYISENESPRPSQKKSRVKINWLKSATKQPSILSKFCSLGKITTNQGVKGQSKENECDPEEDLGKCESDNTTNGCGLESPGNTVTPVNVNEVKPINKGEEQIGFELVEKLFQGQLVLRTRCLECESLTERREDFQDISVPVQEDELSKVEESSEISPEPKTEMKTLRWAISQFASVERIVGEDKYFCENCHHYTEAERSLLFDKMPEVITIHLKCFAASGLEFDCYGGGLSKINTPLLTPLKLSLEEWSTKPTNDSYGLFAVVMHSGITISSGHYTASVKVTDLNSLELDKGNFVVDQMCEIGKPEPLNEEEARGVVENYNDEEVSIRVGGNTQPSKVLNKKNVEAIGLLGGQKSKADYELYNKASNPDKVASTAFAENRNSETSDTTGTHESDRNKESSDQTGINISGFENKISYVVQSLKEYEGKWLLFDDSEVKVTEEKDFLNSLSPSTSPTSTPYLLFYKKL
Chain of Lysosomal acid glucosylceramidase (Homo sapiens) (P04062 whole entry, looked up): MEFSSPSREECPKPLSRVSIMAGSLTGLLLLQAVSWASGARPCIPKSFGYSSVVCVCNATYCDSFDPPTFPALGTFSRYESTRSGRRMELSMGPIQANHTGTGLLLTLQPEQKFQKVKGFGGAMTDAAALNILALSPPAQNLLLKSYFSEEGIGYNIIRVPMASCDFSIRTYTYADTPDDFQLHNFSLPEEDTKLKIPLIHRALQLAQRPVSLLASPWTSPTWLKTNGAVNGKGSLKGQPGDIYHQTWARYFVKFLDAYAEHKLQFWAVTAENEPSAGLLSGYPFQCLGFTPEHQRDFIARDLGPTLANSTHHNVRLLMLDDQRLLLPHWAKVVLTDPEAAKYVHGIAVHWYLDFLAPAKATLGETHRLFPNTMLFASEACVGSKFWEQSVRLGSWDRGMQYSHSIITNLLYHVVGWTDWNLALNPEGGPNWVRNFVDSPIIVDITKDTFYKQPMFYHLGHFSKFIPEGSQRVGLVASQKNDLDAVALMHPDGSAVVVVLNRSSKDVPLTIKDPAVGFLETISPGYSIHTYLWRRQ
Chain of Glucocorticoid receptor (Homo sapiens) (P04150 whole entry, looked up, the tested form may be a part): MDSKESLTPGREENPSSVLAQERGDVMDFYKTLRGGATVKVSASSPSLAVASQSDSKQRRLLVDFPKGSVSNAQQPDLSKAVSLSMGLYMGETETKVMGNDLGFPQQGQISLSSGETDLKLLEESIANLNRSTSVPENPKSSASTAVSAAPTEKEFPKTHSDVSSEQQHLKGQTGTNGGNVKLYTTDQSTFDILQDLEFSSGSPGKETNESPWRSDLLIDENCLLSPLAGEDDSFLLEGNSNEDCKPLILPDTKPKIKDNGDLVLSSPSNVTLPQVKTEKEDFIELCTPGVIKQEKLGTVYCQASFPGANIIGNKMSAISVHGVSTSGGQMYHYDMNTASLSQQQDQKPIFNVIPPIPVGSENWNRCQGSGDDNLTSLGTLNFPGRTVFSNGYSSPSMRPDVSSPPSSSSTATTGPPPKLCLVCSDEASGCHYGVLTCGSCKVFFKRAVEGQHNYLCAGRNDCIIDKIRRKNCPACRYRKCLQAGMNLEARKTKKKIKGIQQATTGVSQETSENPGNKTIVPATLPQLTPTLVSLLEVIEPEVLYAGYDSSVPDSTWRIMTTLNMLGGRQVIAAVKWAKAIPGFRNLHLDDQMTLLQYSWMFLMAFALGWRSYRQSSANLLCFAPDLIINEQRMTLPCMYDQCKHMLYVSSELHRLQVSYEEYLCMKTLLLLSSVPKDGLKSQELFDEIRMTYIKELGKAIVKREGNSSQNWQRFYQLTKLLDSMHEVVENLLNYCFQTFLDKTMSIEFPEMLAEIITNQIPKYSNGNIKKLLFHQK
Chain of Cytochrome P450 1A2 (Homo sapiens) (P05177 whole entry, looked up): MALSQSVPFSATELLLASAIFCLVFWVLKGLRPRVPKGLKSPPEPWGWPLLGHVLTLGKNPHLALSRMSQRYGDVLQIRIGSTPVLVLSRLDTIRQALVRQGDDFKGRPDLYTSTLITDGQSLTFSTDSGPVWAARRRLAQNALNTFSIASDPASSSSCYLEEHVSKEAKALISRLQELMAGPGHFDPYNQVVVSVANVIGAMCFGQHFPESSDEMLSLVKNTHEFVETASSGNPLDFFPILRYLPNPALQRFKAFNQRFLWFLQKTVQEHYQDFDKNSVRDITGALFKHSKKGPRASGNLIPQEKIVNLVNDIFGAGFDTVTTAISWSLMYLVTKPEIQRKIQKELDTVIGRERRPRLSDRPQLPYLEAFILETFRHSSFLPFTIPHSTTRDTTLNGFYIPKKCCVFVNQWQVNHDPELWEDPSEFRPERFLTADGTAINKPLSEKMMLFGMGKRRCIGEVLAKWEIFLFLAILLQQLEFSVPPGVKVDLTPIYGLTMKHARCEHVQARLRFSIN

COc1cccc(-c2ccc3ncnc(NCc4ccc(OC)cc4OC)c3c2)c1
active: Potency [2] 2.51 µM
inactive: Potency [1] > 11.4 µM | outcome [3] | Potency [4] > 46 µM | Potency [5] > 46 µM | Potency [6] | Potency [7]

Cn1cc(-c2nc3cnc(N4CCNCC4)nc3n(C3CC3)c2=O)c2ccccc21
inactive: Potency [1] > 11.4 µM | activity change, negative = inhibition [8] 28.9% | Potency [4] > 9.22 µM | Potency [5] > 46 µM | Potency [7]
active: Potency [2] 12.6 µM

CC(=O)NCCNc1nc(-c2cccc(C#N)c2)nc2ccccc12
inactive: Potency [1] > 11.4 µM | activity change, negative = inhibition [8] 12.4% | outcome [3] | Potency [4] > 46 µM | Potency [6] | Potency [7]

COc1cccc(-c2cncnc2NCCc2c[nH]c3ccc(OC)cc23)c1
inactive: Potency [1] > 11.4 µM | Potency [4] > 46 µM | Potency [5] > 46 µM | Potency [7]
active: Potency [2] 2 µM

COc1cccc(-c2ccc3ncnc(NCc4cnc(C)cn4)c3c2)c1
active: Potency [2] 2.51 µM
inactive: Potency [1] > 11.4 µM | activity change, negative = inhibition [8] 27.1% | outcome [3] | Potency [4] > 46 µM | Potency [7]

O=c1c(-c2ccccc2)nc2cnc(N3CCOCC3)nc2n1CCc1ccccc1
active: Potency [2] 12.6 µM
inactive: Potency [1] > 11.4 µM | Potency [4] > 9.22 µM | Potency [5] > 46 µM | Potency [7]

Clc1ccccc1-c1nc(-n2ccnc2)c2ccccc2n1
active: Potency [2] 0.158 µM
inactive: Potency [1] > 11.4 µM | activity change, negative = inhibition [8] -17.9% | outcome [3] | Potency [4] > 46 µM | Potency [5] > 46 µM | Potency [6] | Potency [7]

COc1ccccc1CNc1ncncc1-c1ccccc1Cl
inactive: Potency [1] > 11.4 µM | outcome [3] | Potency [4] > 46 µM | Potency [5] > 46 µM | Potency [6] | Potency [7]
active: Potency [2] 10 µM

COc1ccc(-c2nc3cnc(N4CCOCC4)nc3n(-c3ccc(OC)cc3)c2=O)cc1
active: Potency [2] 10 µM
inactive: Potency [1] > 11.4 µM | outcome [3] | Potency [4] > 9.22 µM | Potency [5] > 46 µM

COc1cccc(-c2ccc3ncnc(Nc4ccccc4)c3c2)c1
inactive: Potency [1] > 11.4 µM | outcome [3] | Potency [4] > 46 µM | Potency [5] > 46 µM | Potency [6] | Potency [7]
active: Potency [2] 1 µM

CN(C)c1ccc(-c2nccc(Nc3ccc(F)cc3)n2)cc1
active: Potency [2] 0.501 µM
inactive: activity change, negative = inhibition [8] -29.4% | outcome [3] | Potency [4] > 46 µM | Potency [5] > 46 µM | Potency [6]

COc1ncc2nc(CCc3ccccc3)c(=O)n(-c3ccccc3)c2n1
active: Potency [2] 12.6 µM
inactive: Potency [1] > 11.4 µM | activity change, negative = inhibition [8] -14.3% | outcome [3] | Potency [4] > 9.22 µM | Potency [5] > 46 µM | Potency [6] | Potency [7]

c1cn(-c2ncnc3ccc(-c4ccoc4)cc23)cn1
inactive: Potency [1] > 11.4 µM | activity change, negative = inhibition [8] -5.74% | outcome [3] | Potency [4] > 46 µM | Potency [5] > 46 µM | Potency [6] | Potency [7]
active: Potency [2] 1.26 µM

COCCn1c(=O)c(-c2ccc(F)cc2)nc2cnc(Nc3cccc(OC)c3)nc21
active: Potency [2] 3.16 µM
inactive: Potency [1] > 11.4 µM | activity change, negative = inhibition [8] -5.01% | outcome [3] | Potency [5] > 46 µM | Potency [6] | Potency [7]

Cc1nc2cnc(OCc3ccccc3)nc2n(CCc2ccccc2)c1=O
inactive: Potency [1] > 11.4 µM | activity change, negative = inhibition [8] -10.4% | outcome [3] | Potency [4] > 9.22 µM | Potency [5] > 46 µM | Potency [7]

COc1ccccc1CNc1ncncc1-c1ccccc1C(F)(F)F
inactive: Potency [1] > 11.4 µM | outcome [3] | Potency [4] > 46 µM | Potency [5] > 46 µM | Potency [6] | Potency [7]
active: Potency [2] 15.8 µM

COc1ccccc1CNc1ncnc2ccc(-c3ccc(C(=O)N(C)C)cc3)cc12
inactive: Potency [1] > 11.4 µM | activity change, negative = inhibition [8] 14.5% | outcome [3] | Potency [4] > 46 µM | Potency [6] | Potency [7]
active: Potency [2] 12.6 µM

O=c1c(-c2ccccc2)nc2cnc(Oc3ccccc3)nc2n1C[C@H]1CCCO1
inactive: Potency [1] > 11.4 µM | activity change, negative = inhibition [8] 4.49% | outcome [3] | Potency [4] > 9.22 µM | Potency [5] > 46 µM | Potency [6]

CN(Cc1ccco1)c1cc(-c2ccc3c(c2)OCO3)ncn1
active: Potency [2] 0.501 µM
inactive: Potency [1] > 11.4 µM | activity change, negative = inhibition [8] -0.867% | outcome [3] | Potency [5] > 46 µM | Potency [6] | Potency [7]

COc1ccc(CNc2ncncc2-c2ccccc2OC)c(OC)c1
active: Potency [2] 5.01 µM
inactive: Potency [1] > 11.4 µM | activity change, negative = inhibition [8] -12.1% | outcome [3] | Potency [4] > 46 µM | Potency [5] > 46 µM | Potency [6] | Potency [7]

N#Cc1ccccc1-c1ccc2ncnc(NCc3cccnc3)c2c1
inactive: Potency [1] > 11.4 µM | activity change, negative = inhibition [8] 17.5% | outcome [3] | Potency [4] > 46 µM | Potency [7]

c1ccc2c(NCCN3CCOCC3)nc(-c3ccoc3)nc2c1
inactive: Potency [1] > 11.4 µM | activity change, negative = inhibition [8] -7.47% | outcome [3] | Potency [4] > 46 µM | Potency [5] > 46 µM | Potency [6] | Potency [7]
active: Potency [2] 5.01 µM
